Experimental data from PubChem BioAssay (Tox21).
Inconclusive results are not listed. Activity calls are given as the source filed them. Unless noted, calls come from the whole dose curve; as a rule, active = well fitted curve in the direction sought with a large enough effect in the repeat runs; inconclusive = weak or mixed curves; inactive = no such curve, though single readings can be large; an effect the other way counts as inactive or inconclusive.

How the values were obtained:
[1] = target: Thyrotropin receptor (Homo sapiens) (UniProt P16473); assay: qHTS assay to identify small molecule antagonists of the thyroid stimulating hormone receptor (TSHR) signaling pathway (AID 1259385; calls by dose curve; note: nearly all actives have a fitted effect of over 20% in size)
Chain of Thyrotropin receptor (Homo sapiens) (P16473 whole entry, looked up): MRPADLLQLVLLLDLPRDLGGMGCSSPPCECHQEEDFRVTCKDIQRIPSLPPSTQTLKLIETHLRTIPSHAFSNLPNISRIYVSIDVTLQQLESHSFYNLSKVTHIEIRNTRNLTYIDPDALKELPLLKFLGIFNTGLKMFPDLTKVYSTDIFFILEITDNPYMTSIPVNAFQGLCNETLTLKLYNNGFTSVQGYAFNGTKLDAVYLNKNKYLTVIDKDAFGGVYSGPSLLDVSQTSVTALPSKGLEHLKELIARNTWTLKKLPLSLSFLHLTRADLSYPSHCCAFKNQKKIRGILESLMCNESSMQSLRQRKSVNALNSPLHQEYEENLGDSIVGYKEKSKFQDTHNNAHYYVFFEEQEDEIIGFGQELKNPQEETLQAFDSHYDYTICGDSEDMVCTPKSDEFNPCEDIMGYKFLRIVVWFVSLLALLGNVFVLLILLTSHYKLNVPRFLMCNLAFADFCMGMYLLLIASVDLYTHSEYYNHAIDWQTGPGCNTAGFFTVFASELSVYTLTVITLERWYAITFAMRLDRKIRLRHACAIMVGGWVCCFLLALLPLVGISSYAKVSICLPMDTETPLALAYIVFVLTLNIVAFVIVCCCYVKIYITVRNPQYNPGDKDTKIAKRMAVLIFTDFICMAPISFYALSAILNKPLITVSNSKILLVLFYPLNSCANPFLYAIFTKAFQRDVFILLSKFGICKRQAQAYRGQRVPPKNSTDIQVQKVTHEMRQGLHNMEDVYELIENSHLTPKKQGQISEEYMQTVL
How it was run: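 TSHR-HEK293 cells were plated and held 18 h at 37C/5% CO2, then given compound plus Ro20-1724 and stimulated with TSH at 1.5 ng/mL final. After 30 min at room temperature, cAMP was detected with cAMP-d2/anti-cAMP-cryptate (1 h) by fluorescence.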

[2] = qHTS assay to identify small molecule agonists of the estrogen receptor alpha (ER-alpha) signaling pathway in the presence of an antagonist - cell viability counter screen (AID 1259386);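 note: series mostly up to about 92 µM; cells exposed to compounds for 22 h at 37 °C before the viability read; nearly all actives have a fitted effect of over 30% in size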
How it was run: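 ICI-182,780 at 10.0nM final accompanies the compound titration (15 concentrations, 22hr, 37C) on VM7Luc4E2 cells. The CellTiter-Fluor fluorescence readout runs in the same wells as the luciferase assay.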

[3] = target: Progesterone receptor (Homo sapiens) (UniProt P06401); assay: qHTS assay to identify small molecule agonists of the progesterone receptor (PR) signaling pathway (AID 1346784; calls by dose curve; note: nearly all actives have a fitted effect of over 30% in size)
Chain of Progesterone receptor (Homo sapiens) (P06401 whole entry, looked up): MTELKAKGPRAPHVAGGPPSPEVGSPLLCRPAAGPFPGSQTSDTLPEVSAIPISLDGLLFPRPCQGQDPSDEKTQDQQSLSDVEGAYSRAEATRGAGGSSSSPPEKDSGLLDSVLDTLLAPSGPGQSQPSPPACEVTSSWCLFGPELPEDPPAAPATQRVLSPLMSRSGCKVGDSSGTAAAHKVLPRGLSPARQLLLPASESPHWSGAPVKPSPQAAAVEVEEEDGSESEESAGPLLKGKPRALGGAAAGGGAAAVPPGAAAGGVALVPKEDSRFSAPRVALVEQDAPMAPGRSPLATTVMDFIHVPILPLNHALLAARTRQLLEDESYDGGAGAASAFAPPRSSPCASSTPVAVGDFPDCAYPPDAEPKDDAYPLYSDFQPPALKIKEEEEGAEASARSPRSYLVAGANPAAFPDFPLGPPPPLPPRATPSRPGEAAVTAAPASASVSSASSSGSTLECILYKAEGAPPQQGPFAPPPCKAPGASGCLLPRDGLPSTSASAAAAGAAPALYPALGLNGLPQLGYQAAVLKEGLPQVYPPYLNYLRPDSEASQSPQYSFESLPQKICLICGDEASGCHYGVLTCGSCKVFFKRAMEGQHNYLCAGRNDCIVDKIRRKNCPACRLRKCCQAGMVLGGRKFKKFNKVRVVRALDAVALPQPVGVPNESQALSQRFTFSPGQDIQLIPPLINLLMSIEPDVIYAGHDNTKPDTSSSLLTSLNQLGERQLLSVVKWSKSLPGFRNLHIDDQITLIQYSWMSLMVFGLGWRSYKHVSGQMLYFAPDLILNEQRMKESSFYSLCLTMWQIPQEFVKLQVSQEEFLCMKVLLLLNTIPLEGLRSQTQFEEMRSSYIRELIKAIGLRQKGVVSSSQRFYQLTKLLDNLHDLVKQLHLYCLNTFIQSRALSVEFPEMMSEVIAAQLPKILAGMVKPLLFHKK
How it was run: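 The screen uses PR-UAS-bla HEK 293T cells in charcoal-stripped serum (2%). Compounds are applied for 16 hr at 37C after a 6 hr pre-incubation, and reporter activity is detected with a FRET beta-lactamase substrate after 2 hr at room temperature.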

[4] = target: Progesterone receptor (Homo sapiens) (UniProt P06401); assay: qHTS assay to identify small molecule antagonists of the progesterone receptor (PR) signaling pathway (AID 1346795; active = well fitted inhibition curve with a large enough effect in the signal ratio in the repeat runs, not every such curve was filed as active; the % refers to the signal ratio)
How it was run: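 After 6 hr plating at 37C in 2% stripped-serum medium, PR-UAS-bla HEK293T cells got compounds, then 1 nM R5020. Sixteen hours later, LiveBLAzer substrate was applied for 2 hr at room temperature and fluorescence was recorded.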

[5] = qHTS assay to identify small molecule antagonists of the progesterone receptor (PR) signaling pathway - cell viability counter screen (AID 1346798); note: series mostly up to about 92 µM; nearly all actives have a fitted effect of over 50% in size
How it was run: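 Viability was determined by ATP-based luminescence (CellTiter-Glo) in PR-UAS-bla HEK293T cells cultured in 2% charcoal-stripped serum and incubated 16 hr with compounds under R5020 stimulation.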

[6] = qHTS assay to identify small molecule agonists of the progesterone receptor (PR) signaling pathway - cell viability counter screen (AID 1346799; calls by dose curve; note: nearly all actives have a fitted effect of over 45% in size)
How it was run: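 Viability was scored by ATP luminescence (CellTiter-Glo, 30 min, room temperature) in the same wells used for the reporter readout, after 16 hr compound exposure of PR-UAS-bla HEK293T cells.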

[7] = qHTS assay to identify small molecule antagonists of the TGF-beta/Smad signaling pathway - cell viability counter screen (AID 1346824); note: nearly all actives have a fitted effect of over 50% in size
How it was run: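 SBE-bla HEK 293T cells were plated overnight at 37 C, then given compounds in DMSO plus TGF-beta1 (added as 0.25 ng/mL solution) for 5 hr. After the bla read, CellTiter-Glo was added to the same wells and luminescence read after 30 min at room temperature.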

[8] = qHTS assay to identify small molecule agonists of the TGF-beta/Smad signaling pathway - cell viability counter screen (AID 1346829); note: top concentration of the series differs between compounds; nearly all actives have a fitted effect of over 45% in size
How it was run: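 HEK 293T SBE-bla line, 5 hr compound exposure at 37 C, multiplexed CellTiter-Glo viability read by luminescence.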

[9] = qHTS assay to identify small molecule agonists of the TGF-beta/Smad signaling pathway (AID 1346859; active = well fitted activation curve with a large enough effect in the signal ratio in the repeat runs, not every such curve was filed as active; the % refers to the signal ratio; note: series mostly up to about 77 µM)
How it was run: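 Dual-wavelength fluorescence (460/530 nm emission) quantified beta-lactamase expression under the Smad binding element in HEK 293T cells following 5 hr compound treatment at 37 C.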

[10] = target: Thyrotropin-releasing hormone receptor (Homo sapiens) (UniProt P34981); assay: qHTS assay to identify small molecule antagonists of the thyrotropin-releasing hormone receptor (TRHR) signaling pathway (AID 1346877; active = well fitted inhibition curve with a large enough effect in the repeat runs, not every such curve was filed as active; note: series mostly up to about 51 µM)
Chain of Thyrotropin-releasing hormone receptor (Homo sapiens) (P34981 whole entry, looked up): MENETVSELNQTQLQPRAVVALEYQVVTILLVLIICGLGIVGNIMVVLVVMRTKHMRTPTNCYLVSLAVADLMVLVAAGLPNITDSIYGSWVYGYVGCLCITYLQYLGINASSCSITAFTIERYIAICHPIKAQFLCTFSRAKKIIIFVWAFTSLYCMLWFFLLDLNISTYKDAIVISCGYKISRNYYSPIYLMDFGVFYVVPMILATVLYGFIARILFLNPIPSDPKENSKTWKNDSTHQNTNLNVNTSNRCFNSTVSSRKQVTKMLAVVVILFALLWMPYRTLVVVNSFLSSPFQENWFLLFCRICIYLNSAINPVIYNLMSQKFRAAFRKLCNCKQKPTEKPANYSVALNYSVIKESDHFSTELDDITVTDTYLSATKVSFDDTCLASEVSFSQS
How it was run: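 Screening used HEK293 cells engineered with TRHR, with a brief 5 min room-temperature compound exposure preceding addition of TRH to 1 nM. The read-out was kinetic calcium-dye fluorescence, concentration-response from 15 doses in triplicate.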

[11] = target: Thyrotropin-releasing hormone receptor (Homo sapiens) (UniProt P34981); assay: qHTS assay to identify small molecule agonists of the thyrotropin-releasing hormone receptor (TRHR) signaling pathway (AID 1346891; calls by dose curve;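 note: HEK293 cells expressing TRHR with calcium dye readout; series mostly up to about 58 µM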)
How it was run: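 Kinetic fluorescence (3 min, 1 s intervals) reported intracellular calcium after compound transfer onto TRHR-Hek293 cells pre-loaded with dye for 2 h at 37 °C.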

[12] = Human pregnane X receptor (PXR) small molecule agonists, qHTS cell viability counter screen (AID 1346977); note: nearly all actives have a fitted effect of over 50% in size
How it was run: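 HepG2 cells stably carrying the PXR-Luc reporter are cultured with 5% charcoal-stripped FBS and treated with compounds for 24hr. CellTiter-Fluor is added at 23hr and fluorescence is read after 1hr.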

[13] = Caspase-3/7 induction in HepG2 cells by small molecules, qHTS assay (AID 1346978); note: nearly all actives have a fitted effect of over 15% in size
How it was run: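 Wild-type HepG2 cells (2,000/well) were settled 5 h at 37 C, 5% CO2, then exposed to compounds in DMSO for 17 h. Caspase-3/7 activity was read by luminescence 30 min after adding Caspase-Glo 3/7 reagent at room temperature.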

[14] = Caspase-3/7 induction in CHO-K1 cells by small molecules, qHTS cell viability counter screen (AID 1346979); note: nearly all actives have a fitted effect of over 35% in size
How it was run: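 Seeding: 1,500 CHO-K1 cells/well. Rest: 5hr, 37C. Treatment: compounds in DMSO, 16hr. Read: CellTiter-Fluor, 1hr, fluorescence.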

[15] = Caspase-3/7 induction in CHO-K1 cells by small molecules, qHTS assay (AID 1346980); note: nearly all actives have a fitted effect of over 15% in size
How it was run: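 Wild-type cells were seeded at 1,500 per well and settled 5 hr at 37 C, 5% CO2, then exposed to DMSO-dissolved compounds for 17 hr. Caspase-Glo 3/7 reagent was added, and luminescence was read after 30min at room temperature.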

[16] = Caspase-3/7 induction in HepG2 cells by small molecules, qHTS cell viability counter screen (AID 1346981); note: series mostly up to about 92 µM; nearly all actives have a fitted effect of over 30% in size
How it was run: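 Multiplexed with the caspase-3/7 assay: HepG2 cells, 16 hr compound treatment, CellTiter-Fluor viability detection by fluorescence.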

[17] = target: Nuclear receptor subfamily 1 group I member 2 (Homo sapiens) (UniProt O75469); assay: Human pregnane X receptor (PXR) small molecule agonists, qHTS assay (AID 1346982); note: nearly all actives have a fitted effect of over 35% in size
Chain of Nuclear receptor subfamily 1 group I member 2 (Homo sapiens) (O75469 whole entry, looked up): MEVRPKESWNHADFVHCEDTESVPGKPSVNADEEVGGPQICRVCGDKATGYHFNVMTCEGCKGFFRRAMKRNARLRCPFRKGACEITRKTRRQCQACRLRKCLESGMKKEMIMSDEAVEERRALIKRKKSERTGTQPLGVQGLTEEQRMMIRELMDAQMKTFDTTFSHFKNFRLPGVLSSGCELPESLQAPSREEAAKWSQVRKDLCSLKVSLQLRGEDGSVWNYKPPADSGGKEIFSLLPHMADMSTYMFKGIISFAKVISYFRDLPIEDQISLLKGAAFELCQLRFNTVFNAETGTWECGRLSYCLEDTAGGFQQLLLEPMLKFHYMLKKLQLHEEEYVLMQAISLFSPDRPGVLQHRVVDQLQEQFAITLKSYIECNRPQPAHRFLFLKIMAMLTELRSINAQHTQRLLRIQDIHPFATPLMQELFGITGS
How it was run: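 We seeded PXR-Luc HepG2 cells in assay medium containing 5% charcoal-stripped FBS, added compounds 5 hr later, incubated 24 hr, and read luminescence with ONE-Glo reagent.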

[18] = target: Nuclear receptor subfamily 1 group I member 2 (Rattus norvegicus) (UniProt Q9R1A7); assay: Rat pregnane X receptor (rPXR) activation by small molecules, qHTS assay (AID 1346983); details: rPXR luciferase reporter cells, One-Glo luminescence, 24 h; active compounds read high; note: nearly all actives have a fitted effect of over 20% in size
Chain of Nuclear receptor subfamily 1 group I member 2 (Rattus norvegicus) (Q9R1A7 whole entry, looked up): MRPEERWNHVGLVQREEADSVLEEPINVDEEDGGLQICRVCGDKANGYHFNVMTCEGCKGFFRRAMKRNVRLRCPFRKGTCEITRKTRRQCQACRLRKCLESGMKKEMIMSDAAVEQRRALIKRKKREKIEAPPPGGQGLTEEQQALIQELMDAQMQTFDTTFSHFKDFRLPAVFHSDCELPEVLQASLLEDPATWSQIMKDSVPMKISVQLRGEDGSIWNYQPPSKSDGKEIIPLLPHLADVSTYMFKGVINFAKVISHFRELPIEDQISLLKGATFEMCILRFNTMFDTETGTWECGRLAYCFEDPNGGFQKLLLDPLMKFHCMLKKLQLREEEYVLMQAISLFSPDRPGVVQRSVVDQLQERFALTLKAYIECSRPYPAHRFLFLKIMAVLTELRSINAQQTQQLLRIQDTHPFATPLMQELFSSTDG
How it was run: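 Cell-based rPXR luciferase reporter assay, 2,000 cells per well, rested 5hr at 37 C before compound addition in DMSO, then 24 hr at 37 C. One-Glo reagent was added and luminescence read after 30 min at room temperature.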

[19] = target: Nuclear receptor subfamily 1 group I member 2 (Homo sapiens) (UniProt O75469); assay: CYP3A4 induction through human pregnane X receptor (PXR) by small molecules, qHTS assay (AID 1346984); note: nearly all actives have a fitted effect of over 40% in size
How it was run: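 qHTS, concentration-response format: HepG2 DPX-2 line, PXR/CYP3A4-luc. Exposure 24 h, 37C. Substrate Luciferin-IPA 3uM final, 3 h. Detection One-Glo, 30 min RT.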

[20] = target: Nuclear receptor subfamily 1 group I member 2 (Homo sapiens) (UniProt O75469); assay: Human pregnane X receptor (PXR) activation by small molecules, qHTS assay (AID 1346985); note: nearly all actives have a fitted effect of over 40% in size
How it was run: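 DPX-2 cells (HepG2 co-transfected with a PXR response element and a CYP3A4-promoter luciferase construct) were seeded at 2,000 per well, rested 5 hr at 37C, then exposed to DMSO-dissolved compounds for 24 hr. Activation was read as luciferase luminescence.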
% is set by controls: 0 for no effect and ±100 for the full control effect.

O=c1cc(CO)occ1O
inactive: Potency [1] | Potency [2] | Potency [3] | Potency [4] | Potency [5] | Potency [6] | Potency [7] | outcome [8] | outcome [9] | outcome [10] | outcome [11] | Potency [12] | Potency [13] | Potency [14] | outcome [15] | Potency [16] | Potency [17]

N[C@H]1CN(c2c(F)cc3c(=O)c(C(=O)O)cn(C4C[C@H]4F)c3c2Cl)CC12CC2 (some centres undefined)
inactive: Potency [1] | Potency [2] | Potency [3] | Potency [4] | Potency [5] | Potency [6] | Potency [7] | outcome [8] | outcome [9] | outcome [10] | outcome [11] | Potency [12] | Potency [14] | outcome [15] | Potency [16] | Potency [17]

CN1CCCC1
inactive: Potency [1] | Potency [2] | Potency [3] | Potency [4] | Potency [5] | Potency [6] | Potency [7] | outcome [8] | outcome [9] | outcome [10] | outcome [11] | Potency [12] | Potency [13] | Potency [14] | outcome [15] | Potency [16] | Potency [17]

CC(C)CCCC(C)N (centres undefined)
inactive: Potency [1] | Potency [2] | Potency [3] | Potency [4] | Potency [5] | Potency [6] | Potency [7] | outcome [8] | outcome [9] | outcome [10] | outcome [11] | Potency [12] | Potency [13] | Potency [14] | outcome [15] | Potency [16] | Potency [17] | max activation [18] -5.35% | Potency [19] | Potency [20]

N[C@H](C(=O)O)c1ccc(O)cc1
inactive: activity change, negative = inhibition [1] -2.34% [at 19 µM] | activity change, negative = cytotoxicity [2] 3.8% [at 19 µM] | activation [3] -0.625% [at 19 µM] | Potency [4] | Potency [5] | activity change, negative = cytotoxicity [6] -6.4% [at 19 µM] | viability change, negative = cytotoxic [7] 1.75% [at 15.8 µM] | activity change, negative = cytotoxicity [8] -0.107% [at 15.8 µM] | activation [9] -1.41% [at 15.8 µM] | activity, negative = inhibition [10] 3.01% [at 10.5 µM] | activation [11] 0.371% [at 11.8 µM] | activity change, negative = cytotoxicity [12] 0.445% [at 19 µM] | caspase activation [13] -0.122% [at 19 µM] | Potency [14] | caspase-3/7 activation [15] -0.938% [at 19 µM] | activity change, negative = cytotoxicity [16] 0.561% [at 19 µM] | activation [17] -2.7% [at 19 µM] | max activation [18] -1.63% | Potency [19] | Potency [20]

C=C[Si](OC(=C)C)(OC(=C)C)OC(=C)C
inactive: Potency [1] | Potency [2] | Potency [3] | Potency [4] | Potency [5] | Potency [6] | Potency [7] | outcome [8] | outcome [9] | outcome [10] | outcome [11] | Potency [12] | Potency [13] | Potency [14] | outcome [15] | Potency [16] | Potency [17]

C=COCC1CCC(CO)CC1 (centres undefined)
inactive: Potency [1] | Potency [2] | Potency [3] | Potency [4] | Potency [5] | Potency [6] | Potency [7] | outcome [8] | outcome [9] | outcome [10] | outcome [11] | Potency [12] | Potency [13] | Potency [14] | outcome [15] | Potency [16] | Potency [17]
